Compound activity deposited in PubChem by Sanford-Burnham Center for Chemical Genomics.
Rows were chosen to be rich in hits. Some 3% of all compounds tested hit in one or more screens of this group.
SENP6 block – SENP6 protease inhibition; Q9GZR1; Recombinant SENP6 catalytic domain, aminoluciferin luminescence; inhibition, % at 10 µM; 1.8% of 330,000 active;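 active means inhibition above about 50% at the single tested dose, limit read from the data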;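 further: plate controls were DMSO wells with enzyme for no effect and DMSO wells lacking enzyme for full effect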
Target sequence (Q9GZR1 628-1112 limits assumed): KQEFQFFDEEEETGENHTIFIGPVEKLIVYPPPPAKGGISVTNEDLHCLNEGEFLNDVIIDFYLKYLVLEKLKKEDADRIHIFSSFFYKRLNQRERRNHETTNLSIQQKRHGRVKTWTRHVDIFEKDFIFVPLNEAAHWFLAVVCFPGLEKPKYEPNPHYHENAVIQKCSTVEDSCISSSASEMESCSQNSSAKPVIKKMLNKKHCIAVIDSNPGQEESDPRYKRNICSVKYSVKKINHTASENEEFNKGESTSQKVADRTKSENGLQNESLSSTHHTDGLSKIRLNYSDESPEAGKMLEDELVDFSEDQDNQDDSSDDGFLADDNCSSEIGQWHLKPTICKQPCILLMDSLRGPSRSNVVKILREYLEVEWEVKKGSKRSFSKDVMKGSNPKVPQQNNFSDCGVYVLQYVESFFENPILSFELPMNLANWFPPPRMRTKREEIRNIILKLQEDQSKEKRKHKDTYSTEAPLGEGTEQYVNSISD
PPC-1+TRAIL kill – kills PPC-1 cancer cells in the presence of TRAIL. PPC-1 cells + TRAIL, ATPLite viability luminescence. cell killing (% activity), % at 4 µM or 5 µM. 0.41% of 220,000 active. AID 1443;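 active means cell killing above 50% in the first pass at 4 µM, then a duplicate retest at 5 µM averaging 50% or more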;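 further: plate controls were cells with TRAIL plus DMSO for no effect and medium-only wells lacking cells for full effect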
TRAIL sens C8 – caspase-8 TRAIL sensitization. AID 624354. 1% of 360,000 active. NB7+C8 cells + TRAIL, ATPlite viability luminescence. inhibition (viability loss, TRAIL sensitization), % at 10 µM;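 active means compounds causing at least 50% loss of cell viability in the single-dose screen, relative to plate controls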
SENP7 inh – blocks the human protease SENP7. Q9BQF6. recombinant SENP7, Z-RLRGG-aminoluciferin luminescence, 40 min. inhibition, % at 5 µM. 1.5% of 330,000 active. AID 434973;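 active means inhibition above about 50% at the single test dose, limit read from the data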;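 further: plate controls were DMSO with enzyme for no effect and no enzyme buffer wells for full effect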
SENP8 block-1 – inhibitors of human SENP8 protease | Q96LD8 | purified SENP8, Z-RLRGG-aminoluciferin cleavage, luminescence | inhibition, % at 10 µM | 1.2% of 330,000 active; in the data active means inhibition above about 50%
SENP8 block-2 – SENP8 (human) protease inhibition; recombinant SENP8, Nedd8 substrate fluorescence; AID 602440; 0.64% of 360,000 active; inhibition, % at 20 µM; in the data active means inhibition mostly above about 40%, no sharp cut-off; inactive means mostly below about 27%
SENP8 confirm – confirmation of human SENP8 protease inhibitors | shares compounds with SENP7 inh | Recombinant SENP8, Z-RLRGG-aminoluciferin luminescence, 60 min | inhibition, % at 12.5 µM | 40% of 6,200 active | AID 488912;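 active means mean inhibition across replicates above about 50%, limit read from the data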
SENP6 conf – confirmation of human SENP6 protease inhibitors | shares compounds with SENP7 inh | recombinant SENP6, Z-RLRGG-aminoluciferin luminescence | inhibition, % at 12.5 µM | 58% of 6,200 active | AID 488915
SENP7 conf – confirmation of human SENP7 protease inhibitors. inhibition, % at 12.5 µM. recombinant SENP7, Z-RLRGG-aminoluciferin luminescence, 40 min. 69% of 6,200 active. shares compounds with SENP7 inh. AID 488917
Casp3 SENP sel – caspase-3 inhibition (SENP selectivity assay) | shares compounds with SENP7 inh | purified caspase-3, Z-DEVD-aminoluciferin luminescence, 60 min | inhibition, % at 12.5 µM | 60% of 6,200 active | AID 488918;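 active means mean inhibition above about 50%, limit read from the data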;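 further: plate controls were enzyme with DMSO for no effect and wells without caspase-3 for full effect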
Luc interf – counter-screen for SENP inhibitors: luminescence interference; Pre-incubated SENP8/Z-RLRGG-aminoluciferin, luciferase luminescence interference; shares compounds with SENP7 inh; inhibition, % at 12.5 µM; 39% of 6,200 active;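 active means mean inhibition above about 50% when retested at one dose, limit read from the data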;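 further: plate controls were DMSO wells with completed reaction for no effect and substrate without enzyme for full effect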
* marks the source's active call; other numbers are inactive results; / = no result shown.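 How the source made its calls, unless noted: active means mean inhibition above about 50% in the one-dose retest (limit read from the data); inactive means the rest.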

SMILES	SENP6 block	PPC-1+TRAIL kill	TRAIL sens C8	SENP7 inh	SENP8 block-1	SENP8 block-2	SENP8 confirm	SENP6 conf	SENP7 conf	Casp3 SENP sel	Luc interf
CCCCCCn1cc(CN2CC(N3CCCCC3)CS2(=O)=O)nn1 (stereo unspecified)	/	/	6	/	/	15	/	/	/	/	/
CCOc1ccc(-c2nnc(-c3cccs3)o2)cc1	48	37	37	85*	73*	-284	38	62*	60*	72*	22
CCCNC(=O)C1CC(=O)N(c2ccc(OCc3ccc(Cl)cc3)cc2)C1 (stereo unspecified)	84*	/	7	88*	61*	4	37	37	38	44	13
CC(C)c1cccc(C(C)C)c1NC(=O)CN1CCCC1	0	/	-3	2	-2	6	/	/	/	/	/
COC(=O)c1cccc(-c2noc(-c3ccccc3F)n2)c1	64*	/	23	81*	48	10	40	39	66*	56*	34
c1ccc2sc(-c3ccncc3)nc2c1	68*	8	-2	67*	36	-14	28	55*	83*	80*	35
COc1ccc(NC(=O)Nc2nccs2)cc1	74*	46	24	56*	32	4	39	41	80*	77*	63*
O=C(Nc1ccc(Cl)cn1)c1cccc(F)c1	91*	-10	23	89*	73*	17	83*	85*	97*	92*	81*
CN(C)S(=O)(=O)Oc1cccc(C(=O)Nc2cccc(Cl)c2)c1	51*	14	25	89*	76*	10	85*	85*	97*	69*	75*
Cc1ccc(/C=C/c2ccc3cccc(O)c3n2)s1	10	/	25	4	8	-41	/	/	/	/	/
CC1CCc2c(sc(NC(=O)c3ccco3)c2C(=O)O)C1 (stereo unspecified)	78*	/	14	5	62*	-107	78*	72*	88*	66*	65*
COc1ccccc1-c1cc(C(=O)N2CCCC2)no1	26	/	8	15	1	1	/	/	/	/	/
CCCc1cc(=O)oc2cc(OCC(=O)NCCN3CCOCC3)c(Cl)cc12	/	/	-1	/	/	-196	/	/	/	/	/
c1ccc2c(c1)Cc1cc3ccccc3nc1-2	98*	/	40	95*	92*	1	9	95*	100*	92*	36
Nc1ccc2nn(-c3ccccc3)nc2c1	74*	21	22	43	66*	-410	-5	65*	82*	62*	31
COCCCN=Cc1c(C)[nH]n(-c2ccc(Br)c(C)c2)c1=O	53*	-1	16	38	4	6	-3	-6	46	26	34
Cc1cc2nc(-c3ccc(SCc4ccc(C#N)cc4)nc3)[nH]c2cc1C	3	4	-26	3	-3	-268	/	/	/	/	/
O=C(CCN1C(=O)NC2(CCCC2)C1=O)Nc1cccc(S(=O)(=O)N2CCOCC2)c1	-20	/	-4	-5	-5	5	/	/	/	/	/
N#Cc1ccsc1NC(=O)CCc1ccccc1	23	-5	-32	70*	60*	8	14	28	68*	53*	47
Cc1ccc(-c2nc3ccccc3nc2Cl)cc1	-10	0	-14	1	-7	13	/	/	/	/	/
Cc1cccnc1Nc1nc(-c2ccc(O)cc2)cs1	93*	-13	-7	94*	96*	13	96*	98*	102*	89*	97*
O=C(Nc1ccc(Cl)cc1)c1ccc2ncsc2c1	-5	/	14	2	-2	-30	/	/	/	/	/
Cc1noc(C)c1COc1ccccc1C(=O)NCCc1ccc(F)cc1	/	/	-16	/	/	12	/	/	/	/	/
c1ccc(-c2ccc(-n3ccnc3)cc2)cc1	53*	0	18	6	36	-7	40	33	72*	56*	63*
COc1cc2ccccc2cc1C(=O)Nc1ccc(O)cc1	63*	/	39	57*	44	-89	8	37	87*	60*	3
SMILES	SENP6 block	PPC-1+TRAIL kill	TRAIL sens C8	SENP7 inh	SENP8 block-1	SENP8 block-2	SENP8 confirm	SENP6 conf	SENP7 conf	Casp3 SENP sel	Luc interf
CC(C)(C)N(NS(=O)(=O)c1ccc(F)cc1)c1ccccc1	-20	/	-7	-3	-10	18	/	/	/	/	/
COc1ccc(CCNC2CC(=O)N(N(C)C)C2=O)cc1OC (stereo unspecified)	14	8	-3	5	0	3	/	/	/	/	/
C=CCn1c(NC(=O)c2ccccc2Cl)c(C#N)c2nc3ccccc3nc21	94*	26	-11	49	97*	-353	26	73*	66*	6	5
CCOc1ccc(NC(=O)Nc2cccs2)cc1	27	46	51*	73*	67*	27	-18	72*	95*	85*	82*
O=C(CN1CCN(C(=O)CCC(=O)N2CCC(c3ccccc3)=N2)CC1)Nc1ccc(F)cc1	-13	/	17	-10	-7	11	/	/	/	/	/
Cc1ccc(S(=O)(=O)N2CCC(C(=O)N3CCC3)CC2)cc1	-19	/	16	1	-1	-4	/	/	/	/	/
Oc1ccc(Br)cc1C1Nc2ccccc2S1 (stereo unspecified)	35	/	26	79*	38	-291	-21	-10	-4	9	-2
COc1ccc(CN(C)CC(=O)N(C)CC(=O)Nc2ccccc2Br)cc1F	-4	/	-8	1	-3	-5	/	/	/	/	/
CC(=O)NC(c1ccccc1)c1nc(-c2ccc(C)c(C)c2)cs1 (stereo unspecified)	/	/	-10	/	/	6	/	/	/	/	/
N#Cc1ccc(C(=O)OCCCc2cc3ccccc3c(=O)o2)cc1	-10	/	-8	2	-4	10	/	/	/	/	/
COc1ccc2nc(NC(=O)c3ccccc3O)sc2c1	84*	/	78*	82*	86*	-290	42	38	70*	60*	5
